Source: PubChem BioAssay (National Center for Advancing Translational Sciences (NCATS))
Hits are enriched below; roughly 10% of the tested compounds scored in any of these assays.
ELG1 DNA repair – inhibitors of ELG1-dependent DNA repair in HEK293T cells | HEK293T ELG1-luciferase reporter, luminescence, 16 h; DNA damage induced by 5-fluorouridine | Potency, µM (doses to about 46.1 µM), for the others: at the top dose activity change, negative = inhibition, actives largely listed as inhibitors | 330,000 tested, 2.3% active; further: on the % scale 0 is the no-effect control and ±100 the full control effect; nearly all actives have a fitted effect of over 55% in size
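Quantitative HTS, concentration-response format. 2,000 cells/well co-treated with 5-fluorouridine and compound, 16 hr in 5% CO2 at 37 °C; ONE-Glo luminescence read after 30 min.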
Gal4-VP16 FLuc – inhibits Gal4-VP16 luciferase reporter, ROR gamma counter-screen | Potency, µM (top dose mostly 53.6 µM), without a hit: at the top dose activity, negative = inhibition, usual class: inhibitors | 310,000 tested, 3.5% active | Drosophila S2 Gal4-VP16 UAS-luciferase, luminescence, 20 h;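 further: Gal4-VP16 expression switched on by copper sulfate through the metallothionein promoter; on the % scale 0 is the no-effect control and ±100 the full control effect; nearly all actives have a fitted effect of over 50% in size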
RORgamma inh – inhibitors of mouse ROR gamma transcriptional activity. Drosophila S2 Gal4-RORgamma UAS-luciferase reporter, 20 h. Potency, µM (top dose mostly 53.6 µM), inactives show at the highest dose activity change, negative = inhibition, most hits filed as inhibitors. 310,000 tested, 5.4% active. AID 2551; further: on the % scale 0 is the no-effect control and ±100 the full control effect; nearly all actives have a fitted effect of over 60% in size
Target sequence (P51450 whole entry, looked up, the tested form may be a part): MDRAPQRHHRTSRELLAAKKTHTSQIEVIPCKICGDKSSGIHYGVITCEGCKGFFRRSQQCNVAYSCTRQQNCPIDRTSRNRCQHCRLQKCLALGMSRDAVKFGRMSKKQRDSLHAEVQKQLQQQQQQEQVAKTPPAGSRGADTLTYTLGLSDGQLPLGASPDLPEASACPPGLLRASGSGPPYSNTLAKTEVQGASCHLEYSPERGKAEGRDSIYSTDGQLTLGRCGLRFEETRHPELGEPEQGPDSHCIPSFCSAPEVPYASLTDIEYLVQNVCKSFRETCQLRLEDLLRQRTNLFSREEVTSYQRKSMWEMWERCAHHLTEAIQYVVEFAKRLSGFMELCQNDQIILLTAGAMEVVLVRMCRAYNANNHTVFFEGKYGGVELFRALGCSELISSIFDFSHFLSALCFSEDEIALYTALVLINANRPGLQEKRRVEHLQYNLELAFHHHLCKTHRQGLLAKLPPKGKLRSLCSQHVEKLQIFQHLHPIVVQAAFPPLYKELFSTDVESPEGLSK
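A Gal4/UAS one-hybrid system in insect cells: metallothionein-promoter Gal4–ROR gamma fusion plus Photinus luciferase reporter. Copper sulfate 700 uM final, 20 hr ambient incubation, luminescent detection after 10 min with reagent.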
MCF10A rerep – inducers of DNA re-replication in MCF 10A breast cells. MCF 10A DNA re-replication, Hoechst nuclear intensity, 48 h. Potency, µM (doses to about 46.1 µM), without a hit: at the top dose activity, positive = re-replication, usual class: activators. 350,000 tested, 2.9% active. AID 624296; further: % of control where 0% means no effect; nearly all actives have a fitted effect of over 50% in size
SW480 rerep – inducers of DNA re-replication in SW480 colon cancer cells; SW480 DNA re-replication, Hoechst DNA content imaging, 48 h; Potency, µM (doses to about 46.1 µM), without a hit: at the highest dose re-replication activation, hits mostly activators; 340,000 tested, 1.8% active; AID 624297; further: % of control where 0% means no effect; nearly all actives have a fitted effect of over 55% in size
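Compounds, transferred as 23 nL by pin tool, were incubated with cells for 48 hr; DNA content per nucleus was then quantified by Hoechst staining and fluorescence plate imaging.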
* marks the source's active call; other numbers are inactive results; ? = inconclusive; . = not tested or not shown; [ ] = dose if it differs, or a comment. The call rests on the fitted dose curve; in most records, active means well fitted curve in the direction sought with a large enough effect; inconclusive means small, poorly fitted or top-dose-only effect, or another doubt; inactive means no such curve, though single readings can be large; an effect the other way counts as inactive or inconclusive. Potency means the concentration at half of the fitted maximal effect.

SMILES	ELG1 DNA repair	Gal4-VP16 FLuc	RORgamma inh	MCF10A rerep	SW480 rerep
COCCNC(=O)c1cc2c(=O)n3cccc(C)c3nc2n1C	?	2.1%	-1.3%	?	-0.9%
O=C(c1ccc(NS(=O)(=O)c2ccccc2)cc1)N1CCCCCC1	-36.9%	5.6%	29.7%	-1.9%	-5.3%
Cc1ccc(S(=O)(=O)Cc2cc(F)c([N+](=O)[O-])cc2[N+](=O)[O-])cc1	16.4µM*	6.31µM*	-41.1%	?	?
Clc1ccc(C(c2nnnn2C2CCCC2)N2CCSCC2)cc1 (stereo not given)	?	-10.1%	-20.1%	20.6µM*	-3.3%
Cc1nnsc1C(=O)NC1CCCc2c1cnn2-c1ccc(C(C)(C)C)cc1 (stereo not given)	1.9%	6.31µM*	-37.4%	?	?
Cn1cc(Cl)c(C(=O)N/N=C/c2ccc3c4c(cccc24)CC3)n1	?	-22.5%	?	1.6%	-3.1%
CC(NC(=O)CCc1ccc(S(=O)(=O)NC2CCCCC2)cc1)c1ccccc1 (stereo not given)	-20.8%	17.3%	25.9%	-3.1%	-3.7%
Cc1cc(C)c(NC(=S)NC(NC(=O)c2ccccc2)C(Cl)(Cl)Cl)c(C)c1 (stereo not given)	?	?	20µM*	12.2%	?
Cc1ccc(Sc2cncc3sc(C(N)=O)cc23)cc1	.	-24.2%	?	.	.
CCOc1ccc(N2C(=O)CC(NCCNc3ccc(C(=O)c4cccs4)cc3)C2=O)cc1 (stereo not given)	?	-6.7%	?	-1.2%	-8.5%
NC(=O)CSc1nnc(Cc2ccc3c(c2)OCO3)o1	-15.9%	5.9%	0.8%	6.5%	-14.2%
CCc1cc2ccc(OC)cc2nc1SCC(=O)Nc1cc(C)on1	23.0%	-27.4%	-0.3%	13µM*	6.7%
Cc1cc(C2(c3ccc(O)c(C)c3)C(=O)Nc3ccccc32)ccc1O	-0.2%	15.8µM*	-20.9%	?	?
CCOCCCNC(=O)/C=C1\Sc2ccccc2N(Cc2ccccc2F)C1=O	13.1%	8.8%	-8.2%	7.31µM*	?
Cc1[nH]c2ccc(C(=O)NC3CCC(C)CC3)cc2c1C (stereo not given)	?	-15.0%	4.0%	-5.4%	9.2%
O=C(NCCN1C(=O)S/C(=C\c2cccc(Cl)c2Cl)C1=O)C1=COCCO1	-4.0%	-11.1%	2.2%	2.59µM*	?
COc1ccc(S(=O)(=O)N2CCOC2CNC(=O)C(=O)NCCc2ccc(S(N)(=O)=O)cc2)cc1 (stereo not given)	-12.4%	-23.8%	19.4%	-9.8%	-2.2%
CCCn1c2ccc(C)cc2c2n[nH]c(=S)nc21	0.5%	3.55µM*	1.78µM*	1.5%	14.6µM*
Cc1ccc(OCC(O)CN2CCN(c3ccc(C)cc3)CC2)cc1 (stereo not given)	-4.8%	-7.1%	?	0.82µM*	-20.6%
O=c1c(-c2cc(F)cc(F)c2)nc2cnc(N3CCOCC3)nc2n1Cc1cccs1	.	1.8%	-22.0%	.	.
O=C(c1ccc([N+](=O)[O-])s1)N1CCCc2ccccc21	?	-13.3%	-13.3%	13.5%	6.51µM*
COc1cccc(Cn2c(=O)c(-c3ccc(Cl)cc3)nc3cnc(N(C)C)nc32)c1	.	3.8%	6.5%	.	.
CCCn1c(NC(=O)c2ccc(Cl)c(S(=O)(=O)N3CCCC3)c2)nc2ccccc21	?	3.55µM*	1.58µM*	14.4%	5.6%
Cc1ccc(S(=O)(=O)N2CCCCC2)cc1NC(=O)COC(=O)c1ccccc1F	?	0.7%	34.1%	-5.2%	-11.6%
CN(c1ccccc1)S(=O)(=O)c1cccc(NC(=O)c2ccncc2)c1	?	?	?	3.2%	-8.0%
SMILES	ELG1 DNA repair	Gal4-VP16 FLuc	RORgamma inh	MCF10A rerep	SW480 rerep
FC(F)(F)c1cccc(NC(=S)NCc2ccc(Cl)cc2)c1	?	?	8.91µM*	18.4µM*	7.3%
CCc1ccc(NC(=O)c2sc3nc(C)nc(N4CCN(c5ccccn5)CC4)c3c2C)cc1	-2.6%	-9.8%	45.2%	?	16.7%
COc1ccccc1C(=O)NCCC(=O)NCc1ccccn1	17.5%	.	.	-1.7%	-18.8%
Cc1ccc(C(=O)NC(=S)Nc2cccc3c(C)cc(C)nc23)cc1	8.4%	4.47µM*	1µM*	?	-1.3%
CCC(=Cc1ccccc1O)c1ccncc1	.	.	.	4.4%	-2.1%
CCN(CC)CCOC(=O)c1ccc(N/C=C(/C#N)c2nc(-c3ccc4c(c3)OCO4)cs2)cc1	7.0%	-4.1%	-21.0%	18.4µM*	?
CC(C)(C)C(=O)Nc1cccc(-c2nc3ccccc3c(=O)o2)c1	?	?	14.1µM*	?	-18.3%
O=C(NC1CCCCC1)C(c1ccccc1)N(C(=O)c1cccs1)c1ccc2c(c1)OCO2 (stereo not given)	4.0%	-15.2%	-10.6%	-5.9%	1.3µM*
